“And” between values parts separate entries of the source, which are not always exact repeats. Identical values can stand only once. Compounds without any hit were thinned out: in the full panel of roughly 83,000, 20% have a hit.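 Treatment: one concentration, 48 hours, 96-well format. Scoring: percent growth, with anything below 10 considered active.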 The source made the active and inactive calls.
The molecules below were run on SR leukemia (assay: NCI-60 one-dose screen, 48 h (100 = growth as untreated, 0 = no growth, -100 = all killed)). Details: 10 µM.
Procedure: Growth inhibition of the SR human tumor cell line is measured as a screen for anti-cancer activity. Cells are grown in 96 well plates and exposed to the test compound for 48 hours. Compounds are tested at a single concentration, which is 10^-5 M for most compounds. The reported endpoint is percent growth (GI% or GIPRCNT), where numbers from 0 - 100% represent growth inhibition, and numbers from -100% - 0 represent cell death. For example, a value of 40 represents 60% growth inhibition. A value of 0 means no net growth occurred over the course of the experiment. A value of -40 indicates 40% of cells at the beginning of the experiment died by the end of the experiment. A value of -100 means all cells are dead at the end of the experiment.
NCI-60 Human Tumor Cell Lines Screen was performed using the standard one-dose NCI protocol, which is described in more detail at https://dtp.cancer.gov/discovery_development/nci-60/default.htm.
Compounds with GIPRCNT values below 10 were considered active. Activity score was based on GIPRCNT using the following formula: […]
Score is 0 for GIPRCNT values of 100 or above, 50 for GIPRCNT values of 0, and 100 for GIPRCNT values of -100.
`S=C(SSC(=S)N1CCCCC1)N1CCCCC1` was tested, and the growth was 86.2% (inactive).

Same assay, conditions: 10 µM unless noted
`Oc1cc[c]([Hg][Cl])cc1` was tested, and the growth was 38.2% (inactive).
With `O=C1c2ccccc2C(=O)C(Cl)C1Cl` (stereo unspecified) the growth was 35.6% (inactive).
`CC1=C(CO)C2=C(C)C3(CC3)[C@@](C)(O)C(=O)C2=C1` was tested, and the growth was 21.4% (inactive).
`CC[C@](O)(C(=O)O)c1cc2n(c(=O)c1CO)Cc1cc3ccccc3nc1-2` was tested, and the growth was -20.3% (active).
For `CCC1(O)CC(OC2CC(N(C)C)C(OC3CC4OC5CC(=O)C(C)OC5OC4C(C)O3)C(C)O2)c2c(cc3c(c2O)C(=O)c2c(O)ccc(O)c2C3=O)C1C(=O)OC` (stereo unspecified), the growth was -6.58% (active).
With `CC(=O)O[C@H]1C[C@@H]2OC3C=C(C)CCC3(C)[C@@]1(C)[C@@]21CO1` (stereo partly specified) the growth was -17.5% (active).
With `CCOC(=O)C(NC(=O)C(Cc1ccc(N(CCCl)CCCl)cc1)NC(C)=O)C(C)C` (stereo unspecified) the growth was 28.2% (inactive).
`COc1cccc2c1cc([N+](=O)[O-])c1c(C(=O)O)cc3c(c12)OCO3` was tested, and the growth was 28.1% (inactive) and 76.3% (inactive).
`COC1=C(C)C(=O)C2=C(C1=O)C(CO)N1C(C#N)C3CC4C(C1C2N1CCOC41)N3C` (stereo unspecified) was tested, and the growth was -19.5% (active).
In the case of `CO[C@H](/C(C)=C/C=C/C(C)=C/c1coc(C)n1)[C@H](C)[C@H]1C[C@@H](O)[C@@]2(C)O[C@H]2/C=C/[C@@H](C)[C@@H]2C[C@@H](CC(=O)O2)C[C@H]2O[C@@H]2C(=O)O1`, the growth is reported as -4.11% (active).
`C[C@H]1CCC/C=C/[C@@H]2C[C@H](O)C[C@H]2[C@H](O)/C=C/C(=O)O1` was tested, and the growth was -6.07% (active).
In the case of `CCCCCCCCCCCC1CCCC(C)N1` (stereo unspecified), the growth is reported as -28% (active).
With `Cc1c(N)nc([C@H](CC(N)=O)NC[C@H](N)C(N)=O)nc1C(=O)N[C@H](C(=O)N[C@H](C)[C@@H](O)[C@H](C)C(=O)N[C@H](C(=O)NCCc1nc(-c2nc(C(=O)NCCC[S+](C)C)cs2)cs1)[C@@H](C)O)C(OC1OC(CO)C(O)C(O)C1OC1OC(CO)C(O)C(OC(N)=O)C1O)c1cnc[nH]1` (stereo partly specified) the growth was -4.59% [2.5 µM] (active).
`CCC(=O)OC1CCn2c1nc1c2C(=O)C(C)=C(N2CC2)C1=O` (stereo unspecified) was tested, and the growth was 1.48% (active).
`Oc1cccc2cccnc12` was tested, and the growth was 40.1% (inactive) and 105% (inactive) and 57.7% (inactive).
For `C[C@]12CC[C@H](O)CC1=CC[C@@H]1[C@@H]2CC[C@]2(C)C(=O)CC[C@@H]12`, the growth was -4.91% (active).
With `COc1ccc(OC)c(/C=C/[N+](=O)[O-])c1` the growth was -13% (active).
`CC[C@@]1(O)C[C@H](OC2CC(N(C)C)C(O)C(C)O2)c2c(O)c3c(c(O)c2[C@H]1OC1CC(N(C)C)C(O)C(C)O1)C(=O)c1cccc(O)c1C3=O` (stereo partly specified) was tested, and the growth was -7.1% (active).
With `NCCc1ccc(OCc2ccccc2)c(OCc2ccccc2)c1` the growth was -27.5% (active).
`CC1=C2C(=O)[C@H]3[C@@H](CC=C4C[C@@H](O)CC[C@@]43C)[C@@H]2CC[C@]12O[C@@H]1C[C@H](C)CN[C@H]1[C@H]2C` was tested, and the growth was 95.2% (inactive).
`COC1CC(CC2CCC(C)C(C(C)C(=O)O)O2)OC2(OC(C)(C3CCC(C)(C4OC(C5OC(O)(CO)C(C)CC5C)CC4C)O3)CC2C)C1C` (stereo unspecified) was tested, and the growth was -28.8% (active).
With `CC[C@@]1(O)C(=O)OCc2c1cc1n(c2=O)Cc2cc3ccccc3nc2-1` the growth was -3.04% (active).
In the case of `CC[C@@]1(O)C[C@H](OC2CC(N(C)C)C(OC3CC(O)C(OC4CCC(=O)C(C)O4)C(C)O3)C(C)O2)c2c(cc3c(c2O)C(=O)c2c(O)ccc(O)c2C3=O)[C@H]1C(=O)OC` (stereo partly specified), the growth is reported as 1.06% (active).
For `COc1ccccc1/C=C(/C)[N+](=O)[O-]`, the growth was 10% (inactive) and 92.3% (inactive).

Same assay, conditions: 100 µM
`S=C(SSC(=S)N1CCCCC1)N1CCCCC1` was tested, and the growth was -8.68% (active).
